The list is not random: actives were taken first. Their share in the collection is about 18%.
RORg inh: inhibitors of mouse ROR gamma transcriptional activity. P51450. Drosophila S2 Gal4-RORgamma UAS-luciferase reporter, 20 h. Potency, µM (titrated, usually from 53.6 µM), without a hit: at the top dose activity change, negative = inhibition, usual class: inhibitors. hit rate 5.4% among 310,000; further: potency means the concentration at half of the fitted maximal effect; nearly all actives have a fitted effect of over 60% in size
Target sequence (P51450 whole entry, looked up, the tested form may be a part): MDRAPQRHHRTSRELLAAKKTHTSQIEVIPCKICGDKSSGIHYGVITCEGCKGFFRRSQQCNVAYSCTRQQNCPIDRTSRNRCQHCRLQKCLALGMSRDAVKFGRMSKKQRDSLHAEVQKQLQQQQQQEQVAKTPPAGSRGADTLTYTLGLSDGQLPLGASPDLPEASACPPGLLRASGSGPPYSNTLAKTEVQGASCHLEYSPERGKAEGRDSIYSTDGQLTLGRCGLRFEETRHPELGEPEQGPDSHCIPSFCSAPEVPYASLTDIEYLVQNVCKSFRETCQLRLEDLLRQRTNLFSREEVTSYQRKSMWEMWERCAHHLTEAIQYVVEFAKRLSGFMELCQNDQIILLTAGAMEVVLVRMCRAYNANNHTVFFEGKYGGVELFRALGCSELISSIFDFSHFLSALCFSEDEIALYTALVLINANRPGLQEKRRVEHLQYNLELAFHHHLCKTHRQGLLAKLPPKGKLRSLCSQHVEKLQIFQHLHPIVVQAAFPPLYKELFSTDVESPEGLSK
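A Gal4/UAS one-hybrid system in insect cells: metallothionein-promoter Gal4–ROR gamma fusion plus Photinus luciferase reporter. Copper sulfate 700 uM final, 20 hr ambient incubation, luminescent detection after 10 min with reagent.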
IL1B secr inh: inflammasome signaling inhibition, IL-1 beta readout | hit rate 4.7% among 360,000 | activity change, % at 57.5 µM | AID 743279 | THP-1 LPS/ATP IL-1B secretion, AlphaLISA, 16 h; active compounds read low; in the data active means activity change below about -50%; inconclusive means mostly about -30% to -49%
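THP-1 cells pretreated 1 hr with compounds (up to 57.5 uM final), then stimulated with LPS (250 ng/mL final) plus ATP (1.25 mM final); secreted IL-1B measured by AlphaLISA after 16 hr, decreased signal indicating inhibition.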
TDP1 cell noCPT: qHTS for Inhibitors of human tyrosyl-DNA phosphodiesterase 1 (TDP1): qHTS in cells in absence of CPT | DT40 Tdp1-/- hTDP1 cells, no CPT, ATP luminescence, 48 h | Potency, µM (highest dose often 46.2 µM), without a hit: top-dose activity change, negative = growth inhibition, most hits filed as inhibitors | hit rate 15% among 420,000 | AID 686978, 2013; further: potency means the concentration at half of the fitted maximal effect; nearly all actives have a fitted effect of over 55% in size
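Cells were dispensed at 400 per well, compounds added by pin tool, plates incubated ≥48 hr at 37 °C, then CellTiter-Glo added for 30 min at room temperature before luminescence reading. Line: DT40 Tdp1-/- complemented with hTDP1; camptothecin omitted.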
TDP1 cell CPT: DT40-hTDP1 cell growth loss with CPT. Potency, µM (series often up to 46.2 µM), without a hit: top-dose activity change, negative = growth inhibition, hits mostly inhibitors. hit rate 12% among 420,000. chicken DT40 Tdp1-/-;hTDP1 cells + 20 nM CPT, ATP luminescence, 48 h. AID 686979; further: potency means the concentration at half of the fitted maximal effect; nearly all actives have a fitted effect of over 55% in size
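Chicken DT40 Tdp1-/- cells complemented with human TDP1, 400 cells/well, exposed to compounds plus 20 nM camptothecin for at least 48 h at 37 C; viability read as ATP content by CellTiter-Glo luminescence.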
VP16 counter: Gal4-VP16 reporter inhibition counter-screen; Drosophila S2 Gal4-VP16 UAS-luciferase, luminescence, 20 h; Potency, µM (top dose mostly 53.6 µM), for the others: at the top dose activity, negative = inhibition, actives largely listed as inhibitors; hit rate 3.5% among 310,000;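 further: Gal4-VP16 expression switched on by copper sulfate through the metallothionein promoter; potency means the concentration at half of the fitted maximal effect; nearly all actives have a fitted effect of over 50% in size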
LDHA inh: inhibitors of human lactate dehydrogenase A; P00338; purified LDHA, NADH/diaphorase-resazurin fluorescence; active compounds read low; activity change, % (values are at about 110 or 230 µM); hit rate 0.15% among 480,000; in the data active means activity change below about -30%; inconclusive means mostly about -25% to -30%;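 further: plate controls were DMSO wells for no effect and wells without enzyme for full effect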
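Human LDH5 (2 nM) was incubated with 0.06 mM NADH and 0.2 mM pyruvate for 5 min at room temperature in Tris pH 7.4. Remaining NADH was coupled through diaphorase/resazurin, and resorufin fluorescence was read at 0 and 20 min.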
Active calls of the source: *; ? = inconclusive; / = no result given; ! = not active in a repeat; [ ] = dose if it differs, or a comment. Unless noted, the call rests on the fitted dose curve; in most records, active means well fitted curve in the direction sought with a large enough effect; inconclusive means small, poorly fitted or top-dose-only effect, or another doubt; inactive means no such curve, though single readings can be large; an effect the other way counts as inactive or inconclusive. Unless noted, on the % scale 0 is the no-effect control and ±100 the full control effect.

SMILES | RORg inh | IL1B secr inh | TDP1 cell noCPT | TDP1 cell CPT | VP16 counter | LDHA inh
Cc1ccc(CSCc2nnc(SCC(=O)N3CCN(c4ccccc4)CC3)n2C)cc1 | ? | ? | 16µM* | ? | ? | -2
CS(=O)(=O)c1ncc(N(Cc2ccco2)Cc2cccs2)c(C(=O)Nc2ccccc2F)n1 | / | / | 21µM* | ? | / | 3
CC(C)(C)C(=O)NC(Nc1cccc2cccnc12)C(Cl)(Cl)Cl (stereo unspecified) | 43% | 28 | 16µM* | ? | ? | 23
CCOc1cc(C(=O)NC(C)CCc2ccccc2)cc(OCC)c1OCC (stereo unspecified) | ? | 9 | 13% | ? | -12% | 2
N#Cc1ccccc1Sc1ccccc1C(=O)OCC(=O)Nc1ccccc1 | / | / | / | / | / | 3
CN1/C(=C\C(=S)NC(=O)c2ccccc2Cl)C(C)(C)c2ccccc21 | 7.9µM* | -54* | 4.6µM* | 7.3µM* | 20µM* | -3
COc1ccc(SC[C@H](CC(C)C)N2CCN(CCc3ccccc3)CCC2=O)cc1 | ? | -1 | 18µM* | 15µM* | 18% | 1
COc1ccc(/C=C/C(=O)OCC(=O)N2c3ccccc3CC2C)c(OC)c1 (stereo unspecified) | / | -20 | 18µM* | ? | / | -7
Cc1ccc(Cc2c(-c3ccc(C#N)cc3)nc3c(C)cc(Br)cn23)cc1 | / | 7 | ? | ? | / | -5
COc1ccc(CC(=O)NC(C)(C)CC(C)=O)cc1OC | 4% | 24 | -2% | -12% | 3% | -8
Cc1ccc(S(=O)(=O)N2CCCN(S(=O)(=O)c3ccc4ccccc4c3)CC2)cc1 | 12% | -16 | ? | 8.2µM* | 12% | -6
CNc1c(NC(=O)NCC(C)C)c(=O)oc2ccccc12 | / | / | / | / | / | 9
S=c1nc[nH]c2nc[nH]c12 | -6% | 38 | 19µM*! | ? | -6% | -7
Cc1oc2ccc(O)c(CN3CCN(Cc4ccccc4)CC3)c2c1C(=O)Nc1cccc(Cl)c1C | / | / | -77% | 16µM* | / | 4
COCCCn1c(-c2cccc(Cl)c2)nc2c1c(=O)[nH]c(=O)n2Cc1ccccc1 | 6% | 12 | 7.3µM* | ? | 1% | -6
CN(c1cccc(Cl)c1)S(=O)(=O)c1cccc(C(=O)Nc2ccc3c(c2)CCC3)c1 | ? | 1 | 12µM* | 23µM* | 3% | -1
CCOc1cc2[nH]c(=O)n(Cc3ccc(C(=O)NCCCN4CCC(C)CC4)cc3)c(=O)c2cc1OCC | 1% | 18 | 23µM* | ? | 4% | -4
CC(=O)c1cccc(Nc2nc(-c3sc(C)nc3C)cs2)c1 | / | -57* | ? | ? | / | -6
COc1ccc(OC)c(-c2csc(NC(=O)c3n[nH]c(=O)c4ccccc34)n2)c1 | / | / | / | / | / | -1
CC(C)OCCCNCC(O)c1ccccc1 (stereo unspecified) | -5% | -12 | ? | -6% | -2% | -17
CC(C)[C@H](N)C(=O)N[C@H]1CCC2C3CC=C4C[C@@H](O)CC[C@]4(C)C3CC[C@@]21C (stereo partly specified) | / | -106* | ? | ? | / | -8
COc1cccc(Nc2nc(C(N)Cc3ccc(Cl)cc3)cs2)n1 (stereo unspecified) | / | -67* | 6.5µM* | 6.5µM* | / | -15
C/C(=N\NC(=O)C1CC1c1ccc(C(C)(C)C)cc1)c1ccc(F)cc1 (stereo unspecified) | / | / | / | / | / | 11
CCc1ccccc1NC(=O)CN1CCN(CC(=O)Nc2ccc(-c3ccccc3)cc2)CC1 | -2% | -3 | 16µM* | ? | -12% | -5
CCOC(=O)c1ccc(N=Cc2nc(-c3ccccc3)oc2OC(C)=O)cc1 | 1% | -17 | 6.5µM* | 9.2µM* | 23% | -10
SMILES | RORg inh | IL1B secr inh | TDP1 cell noCPT | TDP1 cell CPT | VP16 counter | LDHA inh
O=C(CSc1nnc(CNC(=O)C23CC4CC(CC(C4)C2)C3)n1-c1ccc(F)cc1)Nc1ccccc1 | 10% | -28 | ? | ? | -9% | -3
Cc1cc(C)cc(OCCN(C)C(=O)Cc2c[nH]c3ccccc23)c1 | / | / | / | / | / | 0
COc1ccc(C(C)(O)c2nc(-c3ccc(F)c(Cl)c3)cs2)cc1 (stereo unspecified) | / | 29 | ? | ? | / | 3
O=[N+]([O-])c1cc(NS(=O)(=O)c2cc(Cl)sc2Cl)ccc1F | / | / | / | / | / | -8
COc1cc(/C=N/O)c(Br)c(Br)c1O | / | / | / | / | / | -24
Cc1ccc(C2=NC(=O)/C(=C/c3cc(O)c(O)c(Br)c3)S2)cc1 | -28% | 33 | 16µM* | 18µM* | -2% | 17
CS(=O)(=O)C1=NSC2=NC(=O)/C(=C\c3cccn3-c3ccc(Cl)cc3)C(=N)N21 | -11% | 11 | 8% | 3% | 1% | -109*
Cc1cc(=O)oc2cc(OCC(=O)Nc3c(C(C)C)cccc3C(C)C)ccc12 | / | / | 13µM* | ? | / | -11
O=C(CC1c2ccccc2C=C(c2ccsc2)N1c1ccc(-c2cccnc2)cc1)C1CC1 (stereo unspecified) | / | -13 | 18µM* | ? | / | 7
CCC(=O)N1CCN(c2ccc(NC(=O)COc3cccc(C)c3C)cc2)CC1 | 44% | 19 | 18µM* | ? | -3% | 2
CSC(=S)N/N=C(\C)c1ccc(Br)cc1 | 1% | 50 | 2.9µM* | ? | -11% | 4
CN(c1ccc(F)cc1)S(=O)(=O)c1ccc(Cl)c(C(=O)Nc2ccc3c(c2)CCC3)c1 | 67% | -17 | 3.7µM* | 5.2µM* | -3% | -4
O=C(C[C@@H]1C/C=C\CCC(=O)OC[C@@H]2CCCN2C1=O)N[C@@H](CO)Cc1ccccc1 | / | 6 | 11% | -10% | / | -4
Nc1c(-c2nc3ccccc3[nH]2)c2ccccn2c1C(=O)c1ccc(Cl)cc1 | / | / | / | / | / | -2
COc1cc(C2c3c(-c4ccccc4O)n[nH]c3C(=O)N2CCO)ccc1OCC(C)C (stereo unspecified) | / | / | ? | ? | / | -1
CCOC(=O)c1c(NC(=O)COc2ccc(Br)cc2)sc(C(C)=O)c1C | / | / | 9.2µM* | ? | / | -5
O=[N+]([O-])c1ccc(O)c(NC(=S)Nc2ccccc2)c1 | 42% | 11 | -12% | -22% | -22% | -2
CCCCCn1c(=O)[nH]c2cc(C(=O)NCCCN(C)Cc3ccccc3)ccc2c1=O | 11% | -21 | -27% | -30% | 16% | -8

Assay outcomes (PubChem BioAssay)
